Data on 54 molecules can be found in PubChem BioAssay AID504714 (Sanford-Burnham Center for Chemical Genomics, 2011).

Structures are written as SMILES. Among all 1,000 compounds or so, fewer than 10 were called active. These entries were drawn from the full list. A number with no mark means an inactive call. The rule behind the calls is not given here.

The test in a line: uracil-DNA glycosylase inhibition, oligo cleavage readout – biochemical, single concentration, fluorescence, FAM/TAMRA oligo, counter-screen for APOBEC3A inhibitor project, confirmation (AID 504714). The settings on record: UDG counterscreen, at 20 µM, hits give high values.
For the molecule `CCCN1C2=C(C(=O)CCC2)C(c2ccc(O)c(Br)c2)C2=C1CCCC2=O`, the inhibition was 0.9%.
On to `COc1ccc(CNc2nnnn2C)cc1`, for which the inhibition was -2.73%.
On to `CCN1C(=NCC(C)C)N[C@@H](CCc2ccccc2)[C@H](C(=O)NCC(C)C)[C@H]1C`, for which the inhibition was -1.61%.
With `COC(=O)C[n+]1cccc2ccccc21`, the inhibition was -1.97%.
With `N#Cc1ccsc1NC(=O)CN1CCN(S(=O)(=O)c2cc(Cl)ccc2Cl)CC1`, the inhibition is -0.63%.
The same measure for `COc1ccc(Br)cc1CN(C)C(=O)C1CC(=O)N(C2CCCC2)C1` (centres undefined): 1.84%; for `COCCCn1c(Cc2csc(Nc3cccc(Cl)c3)n2)nnc1SCC(=O)OC1CCCCC1`: 5.59%.
Take `COc1ccc(CCNC(=O)COC(=O)/C=C/c2cccs2)cc1OC`: the inhibition is -1.3%.
In the case of `COc1ccccc1CCNC(=O)C1CCN(C(=O)/C=C/c2ccccc2)CC1`, the inhibition is 2%.
With `CCCCNC(=O)CSc1nc2ccc(NC(=O)CSc3nnc(N)s3)cc2s1`, the inhibition is -1.96%.
With `CC(C)CCOc1ccc(C(=O)C[N+]2(C)CCOCC2)cc1`, the inhibition was 1.5%.
Take `O=C(c1ccc(CS(=O)(=O)c2ccccc2)o1)N1CCN(c2ccccc2)CC1`: the inhibition was -1.02%.
As for `COC(=O)C1=C(C)N(Cc2ccccc2)C(=NCCCOC(C)C)N[C@H]1c1ccccc1`, the inhibition is -3.67%.
Regarding `CC1(C)CC(N2CCN(C(c3ccccc3)c3ccccc3)CC2)=CC(=[N+]2CCCCC2)C1`, the inhibition is -2.53%.
For `S=C(Nc1cccnc1)Nc1ccccn1`, the inhibition is -1.6%.
Consider `CC1(C)Oc2ccc3ccc(=O)oc3c2/C(=C/NCCO)C1=O`, for which the inhibition was -2.48%.
For `NS(=O)(=O)c1cc(C(=O)OCC(=O)NNC(=O)c2ccccc2)ccc1Cl` the value was 5.01%.
The same measure for `O=C1c2oc3ccccc3c(=O)c2C(c2cccc(O)c2)N1c1ccccn1` (centres undefined): 3.41%; for `CSc1nnc(SCc2nc3sc(C(=O)O)c(C)c3c(=O)[nH]2)s1`: -3.34%.
`CCn1c(SCC(=O)Nc2cccc(F)c2)nnc1-c1cc2cc(Br)ccc2o1`: the inhibition is 6.96%.
As for `CCOC(=O)c1ccc(NC(=O)CSc2ncccn2)cc1`, the inhibition was 1.35%.
For the molecule `Cc1ccc(CCCOC(=O)C[N+]2(C)CCCCC2)cc1`, the inhibition is 0.55%.
The same measure for `C[N+](C)(CCCCCC[N+](C)(C)CCCN1C(=O)c2cccc3cccc(c23)C1=O)CCCN1C(=O)c2cccc3cccc(c23)C1=O`: 1.2%; for `CC(Oc1ccc(F)cc1)C(=O)Nc1cc(S(=O)(=O)N2CCOCC2)ccc1N1CCN(C)CC1` (centres undefined): -3.61%; for `C=CC1=C(C(=O)O)N2C(=O)[C@@H](NC(=O)/C(=N/OCC(=O)O)c3csc(N)n3)[C@H]2SC1`: -3.4%.
As to `O=C(COC(=O)c1cnc(Cl)c(Cl)c1)NCc1ccco1`, the inhibition was 0.62%.
For the molecule `Cc1ccc(C(=O)N/N=C\c2cc(Br)c(Br)o2)cn1`, the inhibition is 2.94%.
Regarding `CC(C)c1ccc(/C=C2\NC(=O)NC2=O)cc1`, the inhibition is -1.04%.
The same measure for `CC[n+]1cc(C)ccc1/C=C/c1ccc(N(C)C)cc1`: -2.09%.
On to `CS(=O)(=O)c1ccc2c(c1)SC1=NC(=O)/C(=C/c3ccco3)C(=N)N12`, for which the inhibition was 1.37%.
`CC(=O)Nc1ccc(NC(=O)C2CCCN(S(=O)(=O)c3ccc(Cl)cc3)C2)cc1` (centres undefined): the inhibition was 7.05%.
Regarding `CCNC(=O)COC(=O)CCNC(=O)c1cccc(C)c1`, the inhibition was -0.25%.
Consider `CC(=O)Nc1ccc(Nc2cc(C)nc(Nc3ccc(NC(C)=O)cc3)n2)cc1`, for which the inhibition was 4.81%.
`CCCCCCCC[n+]1cccc(C(=O)N2c3c(nc(N)[nH]c3=O)NC(C)C2C)c1` (centres undefined): the inhibition is -1.86%.
As for `C[n+]1ccc(C(=O)NCc2ccccc2)cc1`, the inhibition is -2.62%.
For `CCN1C(=NCCc2cccnc2)N[C@@H](c2ccccc2)[C@H](C(=O)OC)[C@H]1C` the value was -0.96%; for `O=C(Nc1cccc(-c2nc3ccccc3[nH]2)c1)c1ccc(C(=O)Nc2cccc(-c3nc4ccccc4[nH]3)c2)cc1`, -1.03%.
On to `CC(/C=C/c1ccccc1)=N\NC(=O)C1CC1(C)c1ccccc1` (centres undefined), for which the inhibition is 1.23%.
On to `Cc1cc2c(cc1C)[n+](C)cn2CC(O)COCC1CC=CCC1` (centres undefined), for which the inhibition was 4.84%.
As to `Cc1csc(SCC(=O)Nc2sccc2C#N)n1`, the inhibition is -2.94%.
The same measure for `COc1ccc(C)cc1NC(=O)CCCN1C(=O)NC(C)(C)C1=O`: 2.69%; for `CCN(CC)CCCNC(=O)CCn1nc(-c2ccc(Cl)cc2)ccc1=O`: -0.02%; for `N#Cc1ncc(C(F)(F)F)cc1Oc1cccnc1`: -2.52%.
For the molecule `C[N+]1(CCNC(=O)/C=N/O)CCCCC1`, the inhibition was 2.37%.
`CSc1nnc(-c2ccncc2)n1CCCN1CCCC1=O`: the inhibition was 2.58%.
With `C[N+]1(CC(O)COc2ccccc2)CCN(C(=O)c2ccc([N+](=O)[O-])cc2)CC1` (centres undefined), the inhibition is -0.77%.
For `CCCc1nc(-c2cc3cc(C)ccc3[nH]c2=O)no1` the value was -1.41%; for `CCN1C(=NCc2ccc(OC)cc2)N[C@@H](CCc2ccccc2)[C@H](C(=O)NCc2ccc(OC)cc2)[C@H]1C`, 2.26%; for `CCS(=O)(=O)c1ccc(-c2cccc(NC(=O)c3ccc(Br)o3)c2)nn1`, -1.58%.
Regarding `COc1ccc(Cc2nnc(NC(=O)c3ccc(OC)cc3OC)s2)cc1`, the inhibition was 2.26%.
For `Cc1nnc(N/N=C/c2ccccn2)[nH]c1=O`, the inhibition is 3.44%.
As for `COc1ccccc1-c1noc(CSc2nc(C)cc(=O)[nH]2)n1`, the inhibition was -1.99%.
Take `N#Cc1ccccc1CN1C(=O)S/C(=C/c2cccn2-c2cccc(C(=O)O)c2)C1=O`: the inhibition was -1.19%.
Regarding `CC[n+]1c(C)n(-c2ccccc2)c2ccc(NC(C)=O)cc21`, the inhibition is -1.23%.
